Most compounds without a hit are left out; they make up all but 1.5% or so of the library.
uPA surface inh = qHTS for Inhibitors of Cell Surface uPA Generation; cell surface uPA generation assay, qHTS; Potency, µM (highest dose often 38.3 µM), for inactives: at the top dose activity change, negative = inhibition, most hits filed as inhibitors; actives 0.31% (n = 330,000); AID 540303, 2011; active = well fitted inhibition curve with a large enough effect; inconclusive = small, poorly fitted or top-dose-only effect; inactive = no such curve, though single readings can be large or run the other way; tested in mouse RAW 264.7 cells; note: potency is the fitted concentration of half-maximal effect; % is set by controls: 0 for no effect and ±100 for the full control effect; nearly all actives have a fitted effect of over 55% in size
IL-2 act = qHTS of IL-2 Activators | IL-2 activation reporter assay, cell-based qHTS; stimulated with anti-CD3/CD4/CD28 beads; in transgenic mouse T cells | activation, % (series mostly up to about 46 µM) | actives 0.065% (n = 360,000) | AID 652025, 2013; in the data active = activation above about 50%; inconclusive = mostly about 30% to 49%; note: 0% is about no effect
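Unstimulated transgenic mouse T cells preincubated 60 min with compound, then stimulated with anti-CD3/anti-CD4-coated beads plus anti-CD28 for 18 h at 37 degrees C. IL-2 response read as EGFP and DsRed fluorescence by plate cytometry.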
Integrin act MD = qHTS for Activators of Integrin-Mediated Alleviation for Muscular Dystrophy; Potency, µM (titrated, usually from 38.3 µM), inactives show at the highest dose activation, most hits filed as activators; alpha7betagal myoblasts, beta-gal FDG fluorescence, 48 h; actives 0.064% (n = 350,000);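 note: potency is the fitted concentration of half-maximal effect; 100% = response of the positive control SU9516; nearly all actives have a fitted effect of over 60% in size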
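Alpha7betagal+/- myoblasts (passage 13) were plated 16-24 hr, then exposed to compounds (1:260 dilution of DMSO stock) for 48 hours at 37C. After MPER lysis, β-galactosidase reporter activity was read as FDG fluorescence (ex 480/em 540) after 30 minutes.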
ALOX12 inh = Primary qHTS assay for inhibitors of human arachidonate 12S-lipoxygenase (ALOX12): Round 2. purified 12hLO, xylenol orange hydroperoxide absorbance. actives 1.1% (n = 580,000). Potency, µM (top dose mostly 108 µM), without a hit: at the top dose activity change, negative = inhibition, most hits filed as inhibitors; note: potency is the fitted concentration of half-maximal effect; % is set by controls: 0 for no effect and ±100 for the full control effect
Target sequence (P18054 whole entry, looked up): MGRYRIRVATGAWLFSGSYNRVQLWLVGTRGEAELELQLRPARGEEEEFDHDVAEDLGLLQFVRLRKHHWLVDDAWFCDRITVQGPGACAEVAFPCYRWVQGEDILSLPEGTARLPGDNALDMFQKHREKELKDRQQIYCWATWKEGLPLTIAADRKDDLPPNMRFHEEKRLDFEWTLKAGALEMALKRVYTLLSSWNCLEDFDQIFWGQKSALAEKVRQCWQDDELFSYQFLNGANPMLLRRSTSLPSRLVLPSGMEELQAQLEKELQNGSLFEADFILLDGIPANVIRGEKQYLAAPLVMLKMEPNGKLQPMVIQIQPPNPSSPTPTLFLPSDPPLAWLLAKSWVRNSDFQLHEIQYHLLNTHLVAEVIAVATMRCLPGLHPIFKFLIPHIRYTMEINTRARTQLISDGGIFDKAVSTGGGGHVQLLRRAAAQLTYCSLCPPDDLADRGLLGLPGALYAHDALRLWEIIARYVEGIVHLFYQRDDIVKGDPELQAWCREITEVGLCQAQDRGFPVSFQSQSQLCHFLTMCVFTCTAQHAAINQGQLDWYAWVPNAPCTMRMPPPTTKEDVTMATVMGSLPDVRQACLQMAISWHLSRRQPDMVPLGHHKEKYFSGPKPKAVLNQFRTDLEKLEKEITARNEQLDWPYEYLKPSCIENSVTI
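Purified human 12hLO (150 nM final) in 25 mM Hepes, 0.01% Triton X-100, pH 7.0 was preincubated 15 min at room temperature with compound. Then 40 uM arachidonic acid was added, 30 min. Hydroperoxide was read by Fe-XO absorbance ratio 573/405 nm.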
Nrf2 ARE act = qHTS of Nrf2 Activators; Potency, µM (top dose mostly 46.1 µM), without a hit: at the highest dose activation, usual class: activators; actives 0.31% (n = 410,000); AREc32 ARE-luciferase reporter (MCF7-derived line), luminescence, 24 h; note: potency is the fitted concentration of half-maximal effect; % of control where 0% means no effect; nearly all actives have a fitted effect of over 65% in size
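ARE activation measured as luciferase luminescence (Steady-Glo, 30 min RT) in AREc32_Fluc cells after 24 hr compound exposure at 37 deg C, 5% CO2; cells seeded overnight at 1000/well in OPTI-MEM, 5% FBS.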
Active calls of the source: *; u = inconclusive; x = no result given; ! = repeats disagree; [ ] = remark or other dose. Unless noted, calls come from the whole dose curve; as a rule, active = well fitted curve in the direction sought with a large enough effect; inconclusive = small, poorly fitted or top-dose-only effect, or another doubt; inactive = no such curve, though single readings can be large; an effect the other way counts as inactive or inconclusive.

SMILES	uPA surface inh	IL-2 act	Integrin act MD	ALOX12 inh	Nrf2 ARE act
CCOc1ccccc1C(=O)N1CCN(C(=O)c2nnn3c2COC(c2ccc(Cl)cc2)C3)CC1 (configuration not stated)	x	x	x	-2%	x
Cc1ccc(C)c(OCCC(=O)OCC(=O)N2CCN(S(=O)(=O)c3ccc(Cl)cc3)CC2)c1	10µM*	0	5%	-20%	u
COC1C(=O)N(c2cccc(F)c2)C12CCN(C(=O)C1CCCC1)CC2 (configuration not stated)	x	x	x	34%	x
CC(=O)NC12CC3CC(C1)CC(C(=O)NC(c1ccccc1)c1ccccc1)(C3)C2	x	x	x	-19%	x
COc1ccc(-n2nnnc2SCC(=O)Nc2cc(C)nn2-c2ccccc2C)cc1	x	x	x	5%	x
CCc1ccc2cc(-c3ccc(C)c(C)c3)cn2c1	x	x	x	25µM*	x
CCCn1nc(C(=O)OCC(=O)NCc2ccco2)c2ccccc2c1=O	x	x	x	-16%	x
CCOC(=O)C1=C(C)N=C2SC=C(CC(=O)N(C)CC)N2C1c1cccc([N+](=O)[O-])c1 (configuration not stated)	x	x	x	7%	x
NC(=O)[C@@H](Cc1ccccc1)NC(=O)[C@@]1(O)C[C@@H](O)[C@H](O)[C@@H](NS(=O)(=O)c2cccc(C(F)(F)F)c2)C1	x	x	x	-23%	x
COc1cc(C(=O)NC(=S)NC(C)C)cc(OC)c1OC	-1%	1	-9%	35µM*	-1%[9.22 µM]
Cc1cc(N2C(=O)C(O)=C(C(=O)c3cc4ccccc4o3)C2c2cccc(Br)c2)no1 (configuration not stated)	5%	1	7%	45µM*	7%
Cc1ccc(Nc2nc(-c3ccc(F)cc3)cs2)nc1	-10%	0	u	u	17%
COCc1c(C(=O)N/N=C(/C)c2ccc(OCc3ccccc3)cc2)nnn1-c1nonc1N	-3%	-2	10µM*	2%	-1%
CCc1ccc(Nc2n[n+](-c3ccccc3)c(-c3cc(OC)c(OC)cc3Br)s2)cc1	-11%	0	10%	40µM*	1%
COc1ccc(C(=O)/C=C/c2cc(OC)c(O)c(OC)c2)c(F)c1	-19%	1	-58%	45µM*	16µM*
COC(=O)c1sc(=S)n(-c2ccc(Br)cc2)c1N	x	x	x	11µM*	x
CO/C=C\C=C/c1nnn(-c2ccc(Cl)cc2)n1	3%	-2	0%	35µM*	6%
COC(=O)C1CN(Cc2cn(Cc3ccc(C)cc3)nn2)CCS(=O)(=O)N1Cc1ccc(C)cc1 (configuration not stated)	x	x	x	16µM*	x
Nc1ccc2nc(-c3ccc(Cl)cc3)[nH]c2c1	4.5µM*	-4	-1%	-2%	-5%
COc1ccccc1NC(=O)COc1nc(C(C)C)c2c(c1C#N)CC(C)(C)OC2	x	x	x	12%	x
O=C1NC(=O)/C(=C/c2cccc3ccccc23)S1	-3%	-1	19%	-104%	4%
Cc1nc(C)c(C(=O)N2CCC(Cc3noc(-c4ccccc4)n3)C2)s1 (configuration not stated)	x	x	x	91%	x
Cc1cc(Cl)ccc1OCCNC(=S)NC(=O)c1cccnc1	-14%	1	16%	0%	0%
N#CC(=Cc1ccccn1)c1nc(-c2ccc(Cl)cc2)cs1	x	-2	9%	u	13µM*
COc1ccc(N(C(=O)CCl)C(C(=O)NCCc2ccccc2)c2cccs2)cc1Cl (configuration not stated)	4µM*	-5	-61%	u	u
SMILES	uPA surface inh	IL-2 act	Integrin act MD	ALOX12 inh	Nrf2 ARE act
CC(C)CCN1CCC(N2CCN(C(=O)c3cccc(Br)c3)CC2)C1=O (configuration not stated)	x	x	x	47%	x
Cc1ccc(O)c(-c2cc(-c3ccc(F)cc3)no2)c1	10µM*	2	0%	3%	15%
CCCOc1cccc(-c2cc(C(=O)NNC(=S)NCC)c3ccccc3n2)c1	x	-4	-51%	25µM*	6%
COc1ccc(C2=NOC3(CCCN(C(=O)c4ccc(C(F)(F)F)cc4)C3)C2)cc1 (configuration not stated)	x	x	x	7%[6.33 µM]	x
Cc1ccc(C(=O)NCc2coc(-c3cccs3)n2)c(C)c1	x	x	x	-20%	x
O=C(O)Cc1sc(Nc2cccc3ccccc23)nc1-c1ccc(Cl)cc1	8%	-3	14%	45µM*	12%
CC(=O)Nc1ccc(N=Nc2ccccc2)cc1[N+](=O)[O-]	-1%	1	3%	-2%	7.9µM*
CCOc1ccc(C(=S)NC2CCCCC2)cc1OCC	4%	-3	28%	35µM*	-1%
Cc1ccc(C(=O)NCC(c2ccco2)N2CCc3ccccc3C2)cc1 (configuration not stated)	-1%	-5	17%	8.9µM*	0%
O=C(CC1(O)C(=O)Nc2cc(Cl)cc(Cl)c21)c1ccccc1O (configuration not stated)	-7%	1	-54%	0%	16µM*
Cc1ccc(Nc2nc(-c3ccc(O)c(O)c3)cs2)nc1	-17%	-1	-33%	22µM*	19%
Cc1nnc(NC(=O)CSc2nnc(CCNC(=O)c3ccccc3F)n2C)s1	-1%	1	11µM*	0%	1%
Cc1nc(C(C)(C)C)nc2sc(C(=O)N3CCCCC3)c(C)c12	x	x	x	88%	x
Cc1cc(=O)n(CC(=O)NC(C)c2ccccc2)c2c1c(C)nn2C (configuration not stated)	x	x	x	50µM*	0%
CN1CCN(C(=O)CCCN2C(=O)/C(=C/c3ccccc3)SC2=S)CC1	-3%	6	-52%	-16%	u
Cc1cccc(OCCCC(=O)Nc2ccc(S(N)(=O)=O)cc2)c1	1%	0	11%	7%	0%
NC1CCc2nn(CC(=O)NCc3ccc4c(c3)OCO4)c(=O)n2CC1 (configuration not stated)	x	x	x	50µM*	x
Cc1cc(C)c(CNC(=O)c2cc(-c3ccnn3C)cc3c2OCCN3C(C)C)c(=O)[nH]1	x	x	x	22%[176 µM]	x
Cc1ccnc(NC(=O)c2ccccc2NC(=O)c2ccc(Cl)cc2Cl)c1	2.8µM*	0	-41%	-1%	5%
CCc1ccc2cc3c(cc2n1)C(=O)c1ccccc1-3	x	0	x	7.9µM*	23%
COC(=O)c1cc(/C=C(/C#N)c2nc3ccccc3[nH]2)oc1C	x	x	x	20%	x
COc1ccc(OC)c(C(C)NC(=O)Cc2ccsc2)c1 (configuration not stated)	x	x	x	-13%	x
Cc1ccc2snc(C(=O)N3CCN(C(=O)Nc4ccccc4)CC3)c2c1	x	x	x	11%	x
Cc1cc(-c2csc3nc[nH]c(=S)c23)cc(C)c1C	-6%	-2	-56%	28µM*	9%
O=C(c1ccc(=O)[nH]c1)N(c1ccccc1)C(CCc1ccccc1)c1nc2ccccc2[nH]1 (configuration not stated)	x	1	x	-15%	-1%
Cn1c(SCC(=O)c2cc3cc(Cl)ccc3o2)nnc1-c1cccnc1	x	x	x	28µM*	x
CN(C)S(=O)(=O)c1ccc(-c2nc(C#N)c(NCCCn3ccnc3)o2)cc1	x	x	x	51%	x

Screening data deposited in PubChem BioAssay by National Center for Advancing Translational Sciences (NCATS).
